Screens (PubChem)
Pf growth 48h – inhibits P. falciparum growth in the first generation, 48 h; P. falciparum luciferase growth in erythrocytes, 48 h; Potency, µM (top dose mostly 28.7 µM), hits mostly inhibitors; 310,000 tested, 5.9% active; AID 504832
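First compound was added to culture medium, then infected red cells at 0.1% parasitemia and 2% hematocrit (final). After incubation at 37 C under 5% CO2, luciferase detection reagent was dispensed and light output recorded.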
Shiga toxin inh – Shiga toxin inhibition; Vero cells, Shiga toxin protein synthesis inhibition reporter; 290,000 tested, 9.2% active; AID 2315; inhibition, % at 38.7 µM; in the data active means inhibition mostly above about 28%, no sharp cut-off; inactive means mostly below about 43%
AMA1-RON2 inh – AMA1-RON2 (P. falciparum) interaction inhibition | AlphaScreen AMA1-biotinylated RON2 peptide binding | Potency, µM (top dose mostly 58.2 µM), most hits filed as inhibitors | 360,000 tested, 0.2% active; further: nearly all actives have a fitted effect of over 45% in size
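AMA1 (3D7) with his tag at 25 nM final met compounds first, then biotinylated RON2 peptide at 25 nM; detection used donor plus acceptor beads, 10 µg/mL apiece, read by AlphaScreen after 30 min at room temperature.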
HCV inhibitor – inhibitors of hepatitis C virus infection; Huh7.5.1 HCVcc-Cre infection, luciferase reporter, 44 h; Potency, µM (top dose mostly 41.8 µM), hits mostly inhibitors; 340,000 tested, 3.4% active
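Infectious HCV cell culture screen: compound-treated cells (1,000/well, pre-plated 4 h) are infected with HCVcc-Cre at roughly 0.5 moi and grown 44 h. Infection is quantified by luciferase signal after 15 min substrate incubation at room temperature.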
Pf growth 96h – P. falciparum growth inhibition at 96 hour, primary screen for plastid delayed-death inhibitors. P. falciparum luciferase reporter growth, 96 h. Potency, µM (highest dose often 28.7 µM), most hits filed as inhibitors. 320,000 tested, 6.9% active
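Two parasite generations (96 h, 37 C, 5% CO2) of compound exposure in infected erythrocytes (0.05% parasitemia, 2% hematocrit). Luciferase-reporter P. falciparum; decreased luminescence indicates inhibited growth, aimed at apicoplast-acting delayed death.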
Cycloheximide cs – counter-screen hit for Shiga toxin inhibitors, cycloheximide; cell reporter, cycloheximide protein synthesis inhibition counterscreen; max response, %; 300,000 tested, 12% active; AID 2314; in the data active means max response mostly above about 13%, no sharp cut-off; inactive means mostly below about 14%; further: read at 38.3 µM for the half of the compounds with a filed dose
Each line names hits and unclear results; the compound was inactive in the other large screens. Rows were chosen to be rich in hits. Some 21% of all compounds tested hit in one or more screens of this group. Unless noted, the call rests on the fitted dose curve; in most records, active means well fitted curve in the direction sought with a large enough effect; inconclusive means small, poorly fitted or top-dose-only effect, or another doubt; inactive means no such curve, though single readings can be large; an effect the other way counts as inactive or inconclusive.

Cc1ccc(C(=O)C[n+]2cc(Br)cc(Br)c2)cc1	Pf growth 96h inconclusive
Cc1cc(Nc2ccc(C(C)C)cc2)n2ncnc2n1	Pf growth 48h 1µM
COc1cc(C2Nc3ccc4ccccc4c3C3=C2C(=O)CC(C)(C)C3)ccc1OCC(=O)O (centres undefined)	Pf growth 48h inconclusive, Pf growth 96h 0.93µM (no result: Shiga toxin inh)
Cc1nonc1NC(=O)N1CCCC1	none
Cc1nc2c(ccc3c2ccc2nc(C)sc23)s1	Shiga toxin inh 71 (no result: Pf growth 48h)
O=C(/C=C/c1ccc2ccccc2n1)c1cc(Cl)ccc1O	Pf growth 48h 2.3µM, Shiga toxin inh 66, Pf growth 96h inconclusive, Cycloheximide cs 39
c1ccc(-c2nc3c(ccc4ccccc43)[nH]2)nc1	Shiga toxin inh 94, HCV inhibitor inconclusive, Cycloheximide cs 42
CC(O)(C#CCN1CCCCC1)c1ccccc1 (centres undefined)	none
Clc1ccc(-c2nnc(NCc3ccccc3)c3ccccc23)cc1	Pf growth 48h inconclusive, HCV inhibitor inconclusive, Pf growth 96h inconclusive
CC(=O)N1CCN=C1SCc1cccc(C)c1	none
N=c1c2c(-c3ccccc3)c(-c3ccccc3)n(Cc3ccco3)c2ncn1CCCO	Pf growth 48h inconclusive, Pf growth 96h 13µM
O=C(Nc1ccc(Cl)c(Cl)c1)NC1CCS(=O)(=O)C1 (centres undefined)	none
COc1ccc(C2C(C(C)=O)=C(C)Nc3ncnn32)cc1[N+](=O)[O-] (centres undefined)	Pf growth 96h 4.15µM
Cn1nnnc1SC1CC(=O)N(c2ccccc2)C1=O (centres undefined)	none
COc1cccc(NC(=O)C2CCN(C(=O)[C@@H]3Cc4ccccc4CN3C(=O)OC(C)(C)C)CC2)c1	Pf growth 48h 10µM, Pf growth 96h inconclusive
C[C@@H]1CN([C@H](C)CO)S(=O)(=O)c2ccc(C#CCN(C)C)cc2O[C@@H]1CN(C)Cc1ccccc1F	none (no result: Pf growth 48h, Shiga toxin inh, HCV inhibitor, Pf growth 96h, Cycloheximide cs)
Cc1cnc(CN(C)C(=O)c2ccc3oc(Cc4ccc(Cl)cc4)nc3c2)[nH]1	Pf growth 48h inconclusive, HCV inhibitor inconclusive
Cc1ccc(-c2cc3c(n2-c2ccc(C(=O)O)cc2)CCCC3=O)cc1	Shiga toxin inh 64, Cycloheximide cs 19
CN(C)C(=S)Oc1ccccc1C1(C)OCCO1	none (no result: Pf growth 48h, Shiga toxin inh, HCV inhibitor, Pf growth 96h, Cycloheximide cs)
O=c1[nH]c(N/N=C/c2ccc(O)cc2)nc2ccccc12	Shiga toxin inh 64.5, Cycloheximide cs 35.9
Cc1cc(C(=O)OCC(=O)N2CCC(C)CC2)c2ccccc2n1	none (no result: Pf growth 48h, Shiga toxin inh, Pf growth 96h, Cycloheximide cs)
Cc1cccc(C(C)C)c1NC(=O)c1cccnc1	Pf growth 96h 12µM
CN(CC1COCCO1)C(=O)c1cc(COc2c(F)cccc2F)on1 (centres undefined)	Shiga toxin inh 53, Cycloheximide cs 27
COC(=O)CSc1nc(C)c(C(C)=O)cc1C#N	Cycloheximide cs 24
CCOc1ccccc1N(CC(=O)Nc1cccc2ccccc12)S(C)(=O)=O	none
O=C(NC1C2CC3CC(C2)CC1C3)c1ccc2c(c1)OCO2 (centres undefined)	Shiga toxin inh 36, Pf growth 96h inconclusive, Cycloheximide cs 28
COc1ccc(-c2cccc(NS(=O)(=O)c3cc([N+](=O)[O-])c(C)c([N+](=O)[O-])c3)c2)nn1	none (no result: Shiga toxin inh, Cycloheximide cs)
COc1ccc(C2=Nc3ccccc3N(C(=O)c3ccncc3)C2C(=O)NC(C)C)cc1 (centres undefined)	none (no result: Pf growth 48h, Shiga toxin inh, HCV inhibitor, Pf growth 96h, Cycloheximide cs)
COc1ccccc1NC(=O)N1c2ccc(F)cc2CCC1C (centres undefined)	Pf growth 96h 4.7µM
CCOc1ccc(N2CC(C(=O)NCCc3ccc(S(N)(=O)=O)cc3)CC2=O)cc1 (centres undefined)	none
COc1ccc(NC(=O)CCSCCc2ccccn2)cc1OC	none
CCN(CC)CCNC(=O)COc1ccc(OC)cc1	Pf growth 48h inconclusive
CC(C)(C)c1ccc(SCC(N)=O)cc1	none
CCc1ccc(OC)c(S(=O)(=O)Nc2ccc(Cc3ccncc3)cc2)c1	Pf growth 48h inconclusive, HCV inhibitor 8.9µM
CCOC(=O)N1CCC(Nc2cc(C)nc3c(-c4ccccc4OC)c(C)nn23)CC1	Pf growth 48h 9.3µM, HCV inhibitor inconclusive
Cc1ccc(NC(=S)NCC(C)C)cc1	Shiga toxin inh 40, Cycloheximide cs 35
CC(=O)Nc1cccc2c1Cc1ccccc1-2	HCV inhibitor inconclusive, Cycloheximide cs 41
O=C(C1=C[C@H](C2CCCCC2)C[C@H](OCCCCO)O1)N1CCN(Cc2ccc3c(c2)OCO3)CC1	Pf growth 48h 12µM, HCV inhibitor inconclusive, Pf growth 96h 5.9µM
C[C@@H]1CN([C@@H](C)CO)C(=O)c2cc(Br)cnc2O[C@H]1CN(C)C(=O)CN1CCOCC1	none (no result: Pf growth 48h, Shiga toxin inh, HCV inhibitor, Pf growth 96h, Cycloheximide cs)
COc1ccc(CCNC(=O)CCCN2C(=O)C(c3ccccc3)Oc3cccnc32)cc1OC (centres undefined)	Pf growth 48h inconclusive
CCCOc1ccc(-c2nnc(N)s2)cc1	Shiga toxin inh 105, HCV inhibitor inconclusive, Cycloheximide cs 40 (no result: Pf growth 96h)
CCOc1ccccc1NC(=O)Nc1cccc(NC(C)=O)c1	HCV inhibitor inconclusive, Pf growth 96h inconclusive
FC(F)Oc1ccc(NC(=S)NC23CC4CC(CC(C4)C2)C3)cc1	Pf growth 48h 4.15µM, Shiga toxin inh 58.8, HCV inhibitor inconclusive, Pf growth 96h 4.15µM, Cycloheximide cs 24.7
CN(Cc1cc(-c2ccccc2)on1)C(=O)c1cc(COc2c(F)cccc2F)on1	Shiga toxin inh 70, Pf growth 96h inconclusive, Cycloheximide cs 42
O=C(c1ccccc1)c1cnc(-c2ccc(Cl)cc2)s1	Shiga toxin inh 116, Cycloheximide cs 39
O=C(CSc1nnc(NC(=O)C2CC(=O)N(c3ccc(F)cc3)C2)s1)NC1CCCC1 (centres undefined)	Pf growth 96h inconclusive
C[C@H](Cc1nc2c(cnn2-c2ccccc2Cl)c(=O)[nH]1)C(F)(F)F	none (no result: Pf growth 48h, AMA1-RON2 inh, HCV inhibitor, Pf growth 96h)
COc1ccc(OC)c2c1C(=O)c1ccccc1C2=O	none
COCC(C)n1c(C)cc(C(=O)COC(=O)c2ccc3c(c2)NC(=O)CS3)c1C (centres undefined)	Pf growth 48h 10µM, HCV inhibitor inconclusive, Pf growth 96h 7.4µM
COc1ccccc1N(CC(O)COc1ccc(C)cc1)S(=O)(=O)c1ccccc1 (centres undefined)	Pf growth 48h inconclusive, Pf growth 96h 2.1µM
COc1ccc(CC(=O)NCc2cccs2)cc1	none (no result: Pf growth 96h)
COc1ccc([N+](=O)[O-])cc1NC(=O)Cc1ccc(C)cc1	Pf growth 96h inconclusive
CC1CCCC(NC(=O)CSc2nnc(C(F)(F)F)n2C)C1C (centres undefined)	none (no result: Shiga toxin inh, Cycloheximide cs)
Nc1ccc(NC(=O)c2ccco2)c(Cl)c1	none
CSc1ccc(CNc2ccc(C)c(C)c2)cc1	Shiga toxin inh 79, Cycloheximide cs 25
